# FBW7 activator = human FBW7 E3 ligase activation, primary screen. AlphaScreen FBW7–phospho-cyclin E peptide binding, activator screen. actives 0.13% (n = 650,000). normalized activity (activation), % at 26.1 µM; in the data active means normalized activity above about 1.9%;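 further: purified mutant Fbw7 with reduced substrate affinity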
# GPR151 activ = human GPR151 activation | Q8TDV0 | PathHunter beta-arrestin GPR151 cells, luminescence | activation, % at 11.2 µM | actives 1% (n = 650,000) | AID 1508602; in the data active means activation above about 4.9%;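 further: 0% = median of compound wells and 100% = cells with positive control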
# Target sequence (Q8TDV0 whole entry, looked up): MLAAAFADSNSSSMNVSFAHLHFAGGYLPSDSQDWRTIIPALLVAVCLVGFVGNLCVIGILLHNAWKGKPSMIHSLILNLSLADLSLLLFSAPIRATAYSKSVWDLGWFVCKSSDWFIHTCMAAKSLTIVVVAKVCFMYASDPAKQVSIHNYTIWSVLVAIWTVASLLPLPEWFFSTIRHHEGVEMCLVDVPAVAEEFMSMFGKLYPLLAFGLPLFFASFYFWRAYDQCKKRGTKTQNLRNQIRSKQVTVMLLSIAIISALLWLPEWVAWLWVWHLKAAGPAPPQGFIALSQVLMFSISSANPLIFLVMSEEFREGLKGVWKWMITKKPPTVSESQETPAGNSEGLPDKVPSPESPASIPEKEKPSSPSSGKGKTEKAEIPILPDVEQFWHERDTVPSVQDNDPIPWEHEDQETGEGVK
# MITF primary = human MITF inhibition, primary screen; AlphaScreen MITF homodimerization, bead proximity signal; inhibition, % at 2.6 µM; actives 0.91% (n = 650,000); in the data active means inhibition above about 50%;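 further: 0% = vehicle wells with protein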
# TEAD-YAP inh = TEAD-YAP interaction inhibition | inhibition, % at 9.12 µM | HEK-TIYL cells, TEAD-Gal4/YAP UAS-luciferase luminescence | actives 1.4% (n = 640,000) | AID 1259422; in the data active means inhibition above about 32%;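 further: 0% = median of test compound wells and 100% = reference inhibitor wells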
# Starred values were filed as active, the others as inactive. Shown are actives, neighbours in structure and some others; about 3.5% of the full set was active somewhere.
SMILES,FBW7 activator,GPR151 activ,MITF primary,TEAD-YAP inh
COC(=O)c1cc(CNC(=O)C2CC2)cc(NC(=O)C2(c3ccc(Cl)cc3)CC2)c1,0,1,8,0
CC(C)N1CCN(c2ncn(-c3ccc(Nc4ncc5ccc(-c6cnn(C)c6)c(Cl)c5n4)cc3)n2)CC1,0,-1,-9,90*
Cc1cccc(NC(=O)CNC(=O)COC(=O)c2c(C)nn(Cc3ccccc3)c2C)c1C,0,0,-3,-14
COc1ccc(-n2nc(C(=O)Nc3cc(Cl)ccc3OC)c3ccccc3c2=O)c(OC)c1,0,-2,-2,-6
COc1ccc(N2C(=O)CSC2c2cccc([N+](=O)[O-])c2)c(OC)c1 (stereo not given),0,-1,-4,46*
Clc1ccc(CCNc2ncnc3c2c(-c2ccccc2)cn3-c2ccc(Br)cc2)cc1,0,0,4,8
COc1cccc(OCc2nc3ccc(-c4ccnc(N)n4)cc3[nH]2)c1,0,0,4,50*
Cn1cc(-c2ccc3cnc(Nc4ccccc4)cc3c2)cn1,1,-1,17,36*
O=C(Nc1ccc(C(=O)N(Cc2ccccc2)Cc2ccccc2)cc1)C1COc2ccccc2O1 (stereo not given),0,-1,-8,4
CCC(=O)Nc1ccc(-c2nc3ccccc3s2)cc1,0,-8,20,84*
Cc1ccnc(NC(c2cccc(C)n2)c2ccc3cccnc3c2O)c1 (stereo not given),0,-1,26,19
CCOCCOc1cccc(C(=O)Nc2ccc3ccccc3c2)c1,1,-3,10,39*
Cc1cccc2cc(CN(CCc3ccccc3)C(=O)C(F)(F)F)c3nnnn3c12,0,-1,2,1
CC(=O)c1c(C)[nH]c(C(=O)CSc2nnc(NCc3ccccc3)s2)c1C,0,0,-3,42*
COc1cc(/C=C(\C#N)C(=O)Nc2ccc(F)cc2)cc([N+](=O)[O-])c1O,0,-1,-5,37*
Cc1ccc(-c2nc3c[n+](CC(N)=O)ccn3c2Nc2c(C)cccc2C)o1,0,1,-3,-10
Cn1c(COc2cccc3cccnc23)nnc1SCC(=O)c1ccccc1,0,0,0,-6
O=C(Nc1ccc(Oc2ccccc2)cc1)c1ccc(F)c(S(=O)(=O)N2CCCCC2)c1,0,0,5,37*
Oc1c(C(Nc2cccc(C(F)(F)F)c2)c2cccnc2)ccc2cccnc12 (stereo not given),-2,1,65*,15
O=C(NCCc1ccccc1)N1CCC(c2nnc(C3CC3)s2)CC1,2.6*,2,-7,-11
CCC(=O)Nc1nc(C)c(-c2csc(Nc3cc(OC)ccc3OC)n2)s1,0,0,16,6
COc1cccc(NC(=S)N/N=C/c2ccc(O)cc2)c1,0,-1,-3,60*
O=c1c2c3c(sc2nc2c4ccccc4c(Cl)nn12)CCCCC3,0,0,-4,-5
CC(C)C(CO)Nc1nccn2c(-c3ccc(C(=O)NC4CC4)cc3)cnc12 (stereo not given),0,-1,-12,51*
O=C(O)CCN(CCC(=O)O)c1nnc(-c2ccccc2)s1,0,-1,5,8
SMILES,FBW7 activator,GPR151 activ,MITF primary,TEAD-YAP inh
CCC(=O)NC(c1ccco1)c1ccc2cccnc2c1O (stereo not given),-2,-2,70*,27
COc1cccc(C(=O)Nc2ccc3c(c2)OCCO3)c1,0,-10,13,79*
COc1ccccc1NC(=O)CSc1nnc(-c2cccnc2)n1-c1ccccc1C,0,0,12,70*
CC(C)(C)NC(=O)c1ccc(C(=O)N(C2CCCCC2)C2CCCCC2)cc1,0,-1,4,-5
O=C(Nc1ccc2c(c1)N(C(=O)C1CCCO1)CC2)c1cc2ccccc2oc1=O (stereo not given),0,-1,-5,57*
CC(C)(C)c1ccc(OCCCN2C(=O)C(=O)c3ccccc32)cc1,0,-1,12,6
CCOC(=O)c1c(C)[nH]c(C(=O)CSc2nnc(NCc3ccccc3)s2)c1C,0,2,11,4
Nc1sc2c(c1C(=O)Nc1cccc(Cl)c1)CCC2,0,0,5,16
COC(=O)c1[nH]c2c(c1C)C(=O)CC(c1ccc(F)cc1)C2 (stereo not given),0,1,-1,40*
COc1ccc(CNC(=O)CSc2nc3cc4c(cc3cc2C#N)OCCO4)cc1,0,3,4,61*
CCOC(=O)c1ccc(NC(=O)CC2S/C(=N/N=C3\CSC(=O)N3)NC2=O)cc1 (stereo not given),-2,-1,25,6

# Screening data from PubChem BioAssay.
